Laboratory results reported in the supplement of paper PMC13380429.

System: Vero E6 infected with SARS-CoV-2
Assay: inhibition of SARS-CoV-2 cytopathic effect; higher = more antiviral protection, active = above 15
Conditions: 48 h

Measured: inhibition of SARS-CoV-2 cytopathic effect

CC1(C)OC2(C)C(O)CC1CC2O (stereo not given) [epomediol]
inactive: 1 nM 7.71% | 8.33 nM 1.77% | 100 nM 4.4% | 833.33 nM 1.92% | 10000 nM 3.17%

COc1ccc(Cl)c(Nc2ncnc3cc(OCC4CCN(C)CC4)c(OC)cc23)c1
inactive: 1 nM -1.15% | 8.33 nM -0.25% | 100 nM -0.48% | 833.33 nM -6.41% | 10000 nM -13.8%

CNc1cc2c(Nc3cccc(Br)c3)ncnc2cn1
inactive: 1 nM -1.96% | 8.33 nM -0.58% | 100 nM -1.36% | 833.33 nM -4.84% | 10000 nM -2.22%

Nc1nc(OCC2CCCCC2)c2nc[nH]c2n1
inactive: 1 nM 1.06% | 8.33 nM 0.95% | 100 nM -3.55% | 833.33 nM 1.35% | 10000 nM -1.27%

O=C(O)Cc1ccc(OCCNC[C@H](O)c2ccccc2)cc1
inactive: 1 nM 2.57% | 8.33 nM 3.11% | 100 nM 0.37% | 833.33 nM -0.56% | 10000 nM 1.01%

CC1(C)C(=O)NC2=C1C(=O)C(=O)c1ccccc12
inactive: 1 nM 0.25% | 8.33 nM -0.49% | 100 nM -0.78% | 833.33 nM 1.58% | 10000 nM -10.5%

O=C(CCBr)N1CC[N+]2(CC1)CC[N+]1(CCN(C(=O)CCBr)CC1)CC2 [spirobromin]
inactive: 1 nM -0.01% | 8.33 nM -0.86% | 100 nM -0.61% | 833.33 nM -2.75% | 10000 nM -3.3%

COc1ccccc1N1CCN(CCN2C(=O)CC3(CCCC3)CC2=O)CC1
inactive: 1 nM 0.12% | 8.33 nM 1.57% | 100 nM 2.97% | 833.33 nM 1.51% | 10000 nM 0.47%

Cc1nn(C)c2c1C(c1ccc(C(F)(F)F)cc1)C(C#N)=C(N)O2 (stereo not given)
inactive: 1 nM -1.05% | 8.33 nM -1.78% | 100 nM -1.6% | 833.33 nM -1.63% | 10000 nM 2.56%

COC(=O)C1=C(C)NC(C)=C(C(=O)OC/C=C/c2ccccc2)C1c1cccc([N+](=O)[O-])c1 (stereo not given) [pranidipine]
inactive: 1 nM 1.87% | 8.33 nM 0.47% | 100 nM -0.57% | 833.33 nM 1.4% | 10000 nM 8.67%

COc1ccc(-n2c(SCCCN3C(=O)c4cccc5cccc(c45)C3=O)nnc2-c2ccncc2)cc1
inactive: 1 nM -0.26% | 8.33 nM 2.51% | 100 nM -0.79% | 833.33 nM -0.8% | 10000 nM -1.41%

CCCCCCCCCCCCCCCCO [1-hexadecanol]
inactive: 1 nM -1.82% | 8.33 nM 0.36% | 100 nM -0.66% | 833.33 nM -0.99% | 10000 nM -4.02%

COc1ccccc1N1CCN(CC(O)COc2cc(OC)c(OC)c(OC)c2)CC1 (stereo not given) [enciprazine]
inactive: 1 nM 0.76% | 8.33 nM 1.14% | 100 nM 0.33% | 833.33 nM -0.53% | 10000 nM -2.4%

O=C(Nc1cccc(C(F)(F)F)c1)Nc1ccc(Br)cc1-c1nnn[nH]1
inactive: 1 nM 1.75% | 8.33 nM 3.12% | 100 nM 2.2% | 833.33 nM 3.69% | 10000 nM 4.81%

O=C(O)C[C@H](O)C(=O)O [malic-acid]
inactive: 1 nM -0.21% | 8.33 nM -2.53% | 100 nM -1.2% | 833.33 nM 3.51% | 10000 nM 1.76%

CN1C(C)(C)CCCC1(C)C [pempidine]
inactive: 1 nM -2.83% | 8.33 nM -0.7% | 100 nM -4.34% | 833.33 nM -1.68% | 10000 nM -2.1%

Cc1[nH]c(/C=C2\C(=O)Nc3ccccc32)c(C)c1CCC(=O)O [orantinib]
inactive: 1 nM -0.96% | 8.33 nM 2.48% | 100 nM 1.61% | 833.33 nM -0.48% | 10000 nM -0.87%

O=C(CNC(=O)c1ccc(Cl)cc1)NO [benurestat]
inactive: 1 nM -3.63% | 8.33 nM -2.49% | 100 nM -1.54% | 833.33 nM -0.58% | 10000 nM 0.4%

CC(=O)Oc1ccccc1C(=O)Oc1cccc(CO[N+](=O)[O-])c1
inactive: 1 nM -1.24% | 8.33 nM -0.2% | 100 nM -0.7% | 833.33 nM 0.32% | 10000 nM 3.31%

O=C(Cn1ccnc1[N+](=O)[O-])NCCO [etanidazole]
inactive: 1 nM 0.32% | 8.33 nM 0.33% | 100 nM 4.88% | 833.33 nM -1.27% | 10000 nM -0.88%
